p53 reactivator: restores transcriptional activity of mutant p53. hit rate 0.063% among 320,000. H1299 p53-A138V BP100-luciferase reporter, luminescence, 24 h. Potency, µM (top dose mostly 92.2 µM), inactives show at the highest dose activity change, positive = activation, most hits filed as activators; also: potency is read from the fitted curve at half-maximal effect; % of control where 0% means no effect; nearly all actives have a fitted effect of over 45% in size
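H1299 (p53-null), stable ts p53-A138V + BP100-Luc; 1000 cells/well, Opti-MEM/10% FBS; cpd 4 pt, 1:5; 24 h, 37 deg C, 5% CO2; detection reagent 10 min RT; luminescence.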
GLP-1R agonist: agonists of human GLP-1 receptor; HEK293 GLP-1R CRE-luciferase, luminescence, 4-6 h; cells express a hypersensitive GLP-1R form; P43220; Potency, µM (highest dose often 45.6 µM), inactives show at the top dose activation, hits mostly activators; hit rate 0.007% among 380,000; also: potency is read from the fitted curve at half-maximal effect; % of control where 0% means no effect
Target sequence (P43220 whole entry, looked up): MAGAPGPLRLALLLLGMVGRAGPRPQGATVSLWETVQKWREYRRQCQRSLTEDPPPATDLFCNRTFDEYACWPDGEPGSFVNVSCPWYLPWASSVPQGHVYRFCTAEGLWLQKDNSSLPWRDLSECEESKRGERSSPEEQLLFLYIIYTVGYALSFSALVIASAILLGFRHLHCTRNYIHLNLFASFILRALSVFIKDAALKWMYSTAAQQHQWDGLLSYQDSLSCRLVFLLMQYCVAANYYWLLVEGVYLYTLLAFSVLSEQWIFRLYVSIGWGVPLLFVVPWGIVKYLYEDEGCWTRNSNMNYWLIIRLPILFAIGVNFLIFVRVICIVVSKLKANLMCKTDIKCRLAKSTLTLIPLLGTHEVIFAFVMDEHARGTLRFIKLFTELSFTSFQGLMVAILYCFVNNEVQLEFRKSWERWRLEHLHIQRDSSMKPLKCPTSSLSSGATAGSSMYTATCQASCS
ClpP mod: qHTS Assay for Activators of ClpP; ATP-dependent Clp protease proteolytic subunit (Bacillus subtilis (strain 168)), P80244; purified B. subtilis ClpP, FRET peptide cleavage, 20 min; Potency, µM (series often up to 57.5 µM), for the others: top-dose activity change, negative = active; hit rate 1.9% among 340,000; AID 651965, 2013; active = well fitted falling curve with a large enough effect; inconclusive = small, poorly fitted or top-dose-only effect; inactive = no such curve, though single readings can be large or run the other way; also: potency is read from the fitted curve at half-maximal effect; the source files actives as falling curves though it sought activators and does not explain the sign; nearly all actives have a fitted effect of over 65% in size
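FRET quenching reversal measured ClpP activation: 10 microg/mL B. subtilis ClpP at pH 8 with the FRET-FV decapeptide, read at 430 nm after 320 nm excitation. The 20-min minus 0-min signal was scaled between DMSO/no-enzyme wells and ADEP (5.8 microM final).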
GLP-1R inv ag: GLP-1 receptor (human) inverse agonism; P43220; HEK293 GLP-1R CRE-luciferase, luminescence, 24 h; GLP-1R form is constitutively active; Potency, µM (doses to about 38.3 µM), without a hit: top-dose activity change, negative = inhibition, most hits filed as inhibitors; hit rate 1.6% among 410,000; AID 624417; also: potency is read from the fitted curve at half-maximal effect; % is scaled to controls: 0 for no effect and ±100 for the full control effect; nearly all actives have a fitted effect of over 55% in size
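Constitutively active GLP-1R drives a cAMP-responsive luciferase in stably transfected HEK293 cells; test compounds are added after overnight (12 h) attachment and left 24 hr, and signal loss in luminescence marks inhibition.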
LDHA block: inhibitors of human lactate dehydrogenase A; P00338; purified LDHA, NADH/diaphorase-resazurin fluorescence; stronger effect = lower value; activity change, % (values are at about 110 or 230 µM); hit rate 0.15% among 480,000; in the data active = activity change below about -30%; inconclusive = mostly about -25% to -30%;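 also: plate controls were DMSO wells for no effect and wells without enzyme for full effect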
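Enzyme activity of human lactate dehydrogenase 5 (2 nM; 0.06 mM NADH, 0.2 mM pyruvate, 5 min, RT) is measured via a resazurin/diaphorase fluorescence readout of residual NADH.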
GLP1R cytotox: cytotoxic in the GLP-1 receptor inverse agonist counter-screen; HEK293 cAMP-luciferase reporter cells, luminescence, 24 h; Potency, µM (top dose mostly 38.3 µM), without a hit: at the highest dose activity change, negative = inhibition, most hits filed as inhibitors; hit rate 0.13% among 410,000; AID 624418;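 also: loss of luciferase light is scored as toxicity; potency is read from the fitted curve at half-maximal effect; % is scaled to controls: 0 for no effect and ±100 for the full control effect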
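1536-well qHTS counterscreen of the MLSMR; 200 cells/uL, 12 h pre-incubation, 23 nL cpd, 24 h at 37 deg C 5% CO2, luciferase detection reagent, 12 min RT, luminescence. Inhibition = undesired.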
Numbers without * were called inactive; ? = inconclusive; . = no result given. Shown are actives, neighbours in structure and some others; about 2.9% of the full set was active somewhere. Unless noted, calls follow the shape of the dose curve; as a rule, active = well fitted curve in the direction sought with a large enough effect; inconclusive = small, poorly fitted or top-dose-only effect, or another doubt; inactive = no such curve, though single readings can be large; an effect the other way counts as inactive or inconclusive.

SMILES	p53 reactivator	GLP-1R agonist	ClpP mod	GLP-1R inv ag	LDHA block	GLP1R cytotox
Cc1ccc(C(C)NC(=O)c2c(-c3ccccc3)noc2C)cc1C (centres undefined)	-7.6%	1.3%	-1.3%	7.94µM*	-3.6	1.2%
Cc1ccc(C(C(=O)NC2CCCC2)N(Cc2ccccc2)C(=O)c2csnn2)o1 (centres undefined)	0.4%	16.4%	.	-18.9%	-4.5	6.1%
COc1ccc2[nH]c(=O)c(CN(CC3CCCO3)C(=O)Nc3ccccc3OC)cc2c1 (centres undefined)	-3.9%	14.8%	28.2µM*	-26.5%	-4.2	?
Cc1nnc(NC(=O)c2cc(-c3ccco3)nc3ccccc23)s1	4.3%	.	.	.	.	.
O=S(=O)(/C=C/C=C/S(=O)(=O)c1ccccc1)c1ccccc1	.	-34.4%	-3.0%	-75.3%	1.6	0.631µM*
S=C(NCC1CCCO1)Nc1cccc2ccccc12 (centres undefined)	-0.4%	13.0%	.	-2.4%	-1.1	-3.7%
O=C(c1ccc(Cl)cc1)C1CCCN(Cc2ccc(Oc3ncccn3)cc2)C1 (centres undefined)	-4.3%	8.8%	-4.6%	?	-2.4	3.7%
Cc1ccc(C(=O)NCCNc2ccc([N+](=O)[O-])cc2C(F)(F)F)cc1	-1.6%	1.6%	2.1%	10µM*	2.2	?
COC(=O)c1cc(OC)c(Br)c(OC)c1	.	.	.	.	-1.6	.
COc1ccc(-n2nc(C(=O)NCc3ccco3)c3c4ccccc4n(C)c3c2=O)cc1	-6.8%	14.7%	3.8%	1.4%	-8.8	1.3%
CCN1CCN(C(=O)CN2C(=O)c3ccccc3S2(=O)=O)CC1	26.1%	-3.7%	-2.7%	-6.4%	-5.4	0.2%
Cc1cc(C)n(-c2nc3ccccc3c(=O)n2OCC#N)n1	?	19.9%	.	3.16µM*	-0.6	?
C[C@@H]1CN([C@H](C)CO)C(=O)c2cc(NC(=O)Nc3ccc(C(F)(F)F)cc3)ccc2O[C@H]1CN(C)S(=O)(=O)c1ccc(Cl)cc1	16.9%	-2.6%	-3.5%	3.16µM*	-3.7	-28.0%
Cc1ccc(COn2c(-c3ccc(Cl)cc3Cl)nc3ncccc32)cc1	1.6%	-3.3%	-0.4%	10µM*	4.1	-28.7%
Cc1cc(C)c(OCCOCCN2CCCC2)c(C)c1	.	12.7%	.	?	-13.5	-3.3%
CCc1ccccc1NC(=O)Cn1c2ncccc2c(=O)n1-c1ccccc1	.	.	4.3%	3.0%	-3.0	3.0%
CCC(=O)c1ccc(OCC(=O)OCC(=O)NC2CCCC2)cc1	-2.6%	-9.9%	-4.8%	11.3%	-9.3	16.4%
Cc1ccccc1-c1ccc2cccc(C)c2n1	.	.	.	.	3.6	.
C[C@@H]1CN([C@@H](C)CO)C(=O)Cc2cc(NC(=O)Nc3ccc(C(F)(F)F)cc3)ccc2O[C@@H]1CN(C)S(=O)(=O)c1ccc(Cl)cc1	3.2%	-5.2%	-4.7%	5.62µM*	0.8	?
COC(=O)c1cccc2c(C(=O)O)cc(-c3ccccc3)nc12	.	-2.8%	-10.0%	22.8%	7.4	-9.3%
COc1ccc(OC)c(NCc2nnc(-c3ccccc3)o2)c1	5.8%	-3.3%	.	0.5%	3.2	0.5%
Cc1ccc(S(=O)(=O)NCC(c2ccccc2)N2CCCCC2)cc1 (centres undefined)	-2.0%	6.0%	.	10µM*	-4.0	6.8%
CC(NC(=O)C1CC12CCC2)c1ccccc1 (centres undefined)	-0.5%	-1.3%	1.4%	?	-2.8	1.9%
COc1cc2[nH]c(=O)n(Cc3ccc(C(=O)N4CCC(N5CCCCC5)CC4)cc3)c(=O)c2cc1OC	10.3%	-1.9%	5.0%	3.7%	2.7	7.3%
Cc1ccc(S(=O)(=O)Nc2ccc(NC(=O)Nc3cccc(C(F)(F)F)c3)cc2)cc1	-16.0%	-18.3%	1.8%	?	-4.5	?

Bioassay records deposited in PubChem by National Center for Advancing Translational Sciences (NCATS).
